# Measurements as given in the supplement of paper PMC10849652.
# Of roughly 7,900 targets only a part is listed; those with a hit were picked by preference. About 0.6% of all pairs of compound and target were hits. Values without a mark were called inactive.
# Legend:
# Experiment in all cases: log2 fold change, soluble protein after heating vs DMSO (PISA); higher = thermal stabilisation; K562 cells, 10 uM, 30 min; active = over 0.2 and 3.5 SD of the protein, either way, in both replicates (recomputed)
# [1] = compound: COC1=CC=C(C=C1)CN2C=CC3=C2C=C(C=C3)C(=O)NO
# How it was run: (§1)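 Soluble protein was defined as the supernatant after 21,000xg for 90 min. It came from K562 cells at 2×10^6 cells/mL given 10 μM compound for 30 min, heated in aliquots for 3 min across 48°C-58°C, pooled, and extracted in PBS with 0.5% NP-40 at 4°C, and was quantified by TMTpro 16plex LC-MS/MS with equalised channel sums. Thermal stability against control samples, from duplicates, is reported as log2 fold change.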
# filanesib = compound: CON(C)C(=O)N1N=C(c2cc(F)ccc2F)S[C@@]1(CCCN)c1ccccc1 [filanesib]
# How it was run: as §1
# zotarolimus = compound: CO[C@H]1C[C@@H]2CC[C@@H](C)[C@@](O)(O2)C(=O)C(=O)N2CCCC[C@H]2C(=O)O[C@H]([C@H](C)C[C@@H]2CC[C@H](n3cnnn3)[C@H](OC)C2)CC(=O)[C@H](C)/C=C(\C)[C@@H](O)[C@@H](OC)C(=O)[C@H](C)C[C@H](C)/C=C/C=C/C=C/1C [zotarolimus]
# How it was run: as §1
# alisertib = compound: COc1cc(Nc2ncc3c(n2)-c2ccc(Cl)cc2C(c2c(F)cccc2OC)=NC3)ccc1C(=O)O [alisertib]
# How it was run: as §1
# [2] = compound: COc1cc2nc(-c3cc(F)ccc3O)nc(N[C@@H]3CNC[C@H]3C(C)(C)O)c2cc1OC
# How it was run: as §1
# gefitinib = compound: COc1cc2ncnc(Nc3ccc(F)c(Cl)c3)c2cc1OCCCN1CCOCC1 [gefitinib]
# How it was run: as §1
# [3] = compound: COc1cccc2cc(-c3nc([C@H]4CC[C@H](C(=O)O)CC4)n4ncnc(N)c34)[nH]c12
# How it was run: as §1
# lapatinib = compound: CS(=O)(=O)CCNCc1ccc(-c2ccc3ncnc(Nc4ccc(OCc5cccc(F)c5)c(Cl)c4)c3c2)o1 [lapatinib]
# How it was run: as §1
# [4] = compound: CS(=O)(=O)c1ccc(-c2cnc(N)c(C(=O)Nc3ccccc3)n2)cc1
# How it was run: as §1
# crizotinib = compound: C[C@@H](Oc1cc(-c2cnn(C3CCNCC3)c2)cnc1N)c1c(Cl)ccc(F)c1Cl [crizotinib]
# How it was run: as §1
# [5] = compound: C[C@@H]1COCCN1C2=NC(=NC(=C2)C3(CC3)S(=O)(=O)C)C4=C5C=CNC5=CC=C4
# How it was run: as §1
# [6] = compound: C[C@H](C1=CC=C(C=C1)C(=O)NC2=C3C=CNC3=NC=C2)N
# How it was run: as §1
# duvelisib = compound: C[C@H](Nc1ncnc2nc[nH]c12)c1cc2cccc(Cl)c2c(=O)n1-c1ccccc1 [duvelisib]
# How it was run: as §1
# tozasertib = compound: Cc1cc(Nc2cc(N3CCN(C)CC3)nc(Sc3ccc(NC(=O)C4CC4)cc3)n2)n[nH]1 [tozasertib]
# How it was run: as §1
# [7] = compound: Cc1cc(SCc2sc(-c3ccc(C(F)(F)F)cc3)nc2C)ccc1OCC(=O)O
# How it was run: as §1
# doramapimod = compound: Cc1ccc(-n2nc(C(C)(C)C)cc2NC(=O)Nc2ccc(OCCN3CCOCC3)c3ccccc23)cc1 [doramapimod]
# How it was run: as §1
# ispinesib = compound: Cc1ccc(C(=O)N(CCCN)[C@@H](c2nc3cc(Cl)ccc3c(=O)n2Cc2ccccc2)C(C)C)cc1 [ispinesib]
# How it was run: as §1
# idasanutlin = compound: COc1cc(C(=O)O)ccc1NC(=O)[C@@H]1N[C@@H](CC(C)(C)C)[C@](C#N)(c2ccc(Cl)cc2F)[C@H]1c1cccc(Cl)c1F [idasanutlin]
# How it was run: as §1
# pictilisib = compound: CS(=O)(=O)N1CCN(Cc2cc3nc(-c4cccc5[nH]ncc45)nc(N4CCOCC4)c3s2)CC1 [pictilisib]
# How it was run: as §1
# gandotinib = compound: Cc1cc(Nc2cc(CN3CCOCC3)c3nc(C)c(Cc4ccc(Cl)cc4F)n3n2)n[nH]1 [gandotinib]
# How it was run: as §1
# UniProt Q15910, sequence (Q15910 whole entry, looked up): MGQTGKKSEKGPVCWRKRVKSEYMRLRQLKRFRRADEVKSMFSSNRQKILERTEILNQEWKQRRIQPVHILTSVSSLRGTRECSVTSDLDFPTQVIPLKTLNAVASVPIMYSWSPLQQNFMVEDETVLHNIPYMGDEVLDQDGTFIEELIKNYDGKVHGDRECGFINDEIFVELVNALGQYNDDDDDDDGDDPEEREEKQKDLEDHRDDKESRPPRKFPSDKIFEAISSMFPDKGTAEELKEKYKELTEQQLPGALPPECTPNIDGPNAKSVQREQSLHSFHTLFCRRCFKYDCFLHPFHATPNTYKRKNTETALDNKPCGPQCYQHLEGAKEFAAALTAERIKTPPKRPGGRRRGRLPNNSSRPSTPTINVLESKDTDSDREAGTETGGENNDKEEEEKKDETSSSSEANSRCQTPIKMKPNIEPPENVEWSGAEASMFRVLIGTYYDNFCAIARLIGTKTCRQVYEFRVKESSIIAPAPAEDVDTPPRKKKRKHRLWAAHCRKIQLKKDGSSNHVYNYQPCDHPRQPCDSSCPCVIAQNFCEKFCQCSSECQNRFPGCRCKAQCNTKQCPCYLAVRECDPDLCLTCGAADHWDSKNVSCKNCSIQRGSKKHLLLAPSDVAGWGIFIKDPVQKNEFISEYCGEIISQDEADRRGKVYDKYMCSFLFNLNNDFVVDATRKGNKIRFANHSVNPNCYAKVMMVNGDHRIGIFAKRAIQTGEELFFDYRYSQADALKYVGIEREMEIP
# UniProt Q01780, sequence (Q01780 whole entry, looked up): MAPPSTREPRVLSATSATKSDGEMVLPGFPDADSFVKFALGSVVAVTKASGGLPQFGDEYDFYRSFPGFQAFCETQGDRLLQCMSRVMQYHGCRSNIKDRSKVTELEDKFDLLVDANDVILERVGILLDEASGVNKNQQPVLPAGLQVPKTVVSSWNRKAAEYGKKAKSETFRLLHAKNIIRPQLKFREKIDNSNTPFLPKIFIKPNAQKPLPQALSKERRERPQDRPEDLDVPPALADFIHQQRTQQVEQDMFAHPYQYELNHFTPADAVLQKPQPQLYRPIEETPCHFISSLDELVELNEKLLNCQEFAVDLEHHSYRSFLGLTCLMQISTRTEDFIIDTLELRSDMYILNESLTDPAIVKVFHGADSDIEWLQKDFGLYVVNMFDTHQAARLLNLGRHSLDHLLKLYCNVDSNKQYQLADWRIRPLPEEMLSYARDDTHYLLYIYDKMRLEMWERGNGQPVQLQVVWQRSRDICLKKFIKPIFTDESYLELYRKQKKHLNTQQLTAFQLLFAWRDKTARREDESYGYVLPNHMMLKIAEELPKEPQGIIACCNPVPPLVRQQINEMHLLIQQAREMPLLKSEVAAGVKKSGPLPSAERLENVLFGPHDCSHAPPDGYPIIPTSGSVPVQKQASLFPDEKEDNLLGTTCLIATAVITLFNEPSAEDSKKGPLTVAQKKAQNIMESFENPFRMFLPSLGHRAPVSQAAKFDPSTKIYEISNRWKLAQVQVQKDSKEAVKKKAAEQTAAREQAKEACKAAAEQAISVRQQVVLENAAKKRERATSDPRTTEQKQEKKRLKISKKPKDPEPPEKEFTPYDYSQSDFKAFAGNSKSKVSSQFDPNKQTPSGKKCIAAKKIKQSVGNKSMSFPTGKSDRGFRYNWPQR
# UniProt Q13409, sequence (Q13409 whole entry, looked up): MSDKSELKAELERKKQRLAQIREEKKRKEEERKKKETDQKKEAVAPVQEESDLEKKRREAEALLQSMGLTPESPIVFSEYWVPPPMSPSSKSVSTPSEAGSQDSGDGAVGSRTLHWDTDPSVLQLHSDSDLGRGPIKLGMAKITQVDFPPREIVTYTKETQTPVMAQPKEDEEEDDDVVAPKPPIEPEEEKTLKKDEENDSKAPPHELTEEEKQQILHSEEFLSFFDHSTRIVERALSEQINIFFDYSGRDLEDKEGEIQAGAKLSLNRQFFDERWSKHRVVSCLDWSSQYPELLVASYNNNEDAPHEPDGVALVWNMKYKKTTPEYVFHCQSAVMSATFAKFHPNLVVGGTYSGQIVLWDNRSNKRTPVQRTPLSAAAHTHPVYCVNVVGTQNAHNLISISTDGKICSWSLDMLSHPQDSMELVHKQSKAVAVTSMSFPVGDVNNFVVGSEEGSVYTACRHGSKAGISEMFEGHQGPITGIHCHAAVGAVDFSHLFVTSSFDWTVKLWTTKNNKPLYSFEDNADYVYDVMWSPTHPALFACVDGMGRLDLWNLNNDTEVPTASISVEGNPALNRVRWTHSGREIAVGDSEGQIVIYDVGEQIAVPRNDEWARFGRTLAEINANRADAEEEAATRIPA
# UniProt Q6P3W2, sequence (Q6P3W2 whole entry, looked up): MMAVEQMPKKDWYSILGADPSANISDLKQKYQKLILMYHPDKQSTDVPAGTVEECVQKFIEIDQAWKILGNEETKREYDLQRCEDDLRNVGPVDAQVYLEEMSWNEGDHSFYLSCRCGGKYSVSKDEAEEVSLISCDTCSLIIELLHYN
# UniProt P32519, sequence (P32519 whole entry, looked up): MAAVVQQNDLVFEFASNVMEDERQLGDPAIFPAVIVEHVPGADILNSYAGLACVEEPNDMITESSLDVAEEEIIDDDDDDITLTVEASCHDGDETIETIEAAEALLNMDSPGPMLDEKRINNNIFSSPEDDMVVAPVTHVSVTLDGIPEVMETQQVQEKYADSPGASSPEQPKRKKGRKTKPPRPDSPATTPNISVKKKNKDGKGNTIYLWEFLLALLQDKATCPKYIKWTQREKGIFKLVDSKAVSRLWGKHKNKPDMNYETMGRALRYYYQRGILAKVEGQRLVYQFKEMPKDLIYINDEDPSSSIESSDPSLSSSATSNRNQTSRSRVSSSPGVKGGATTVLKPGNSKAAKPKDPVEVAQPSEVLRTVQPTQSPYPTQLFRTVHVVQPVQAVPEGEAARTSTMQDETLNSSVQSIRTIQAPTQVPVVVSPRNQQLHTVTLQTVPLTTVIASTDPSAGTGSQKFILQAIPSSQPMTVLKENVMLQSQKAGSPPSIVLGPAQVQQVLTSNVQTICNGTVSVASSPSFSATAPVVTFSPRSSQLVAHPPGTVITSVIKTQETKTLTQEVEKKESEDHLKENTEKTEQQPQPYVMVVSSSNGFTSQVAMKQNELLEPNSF
# UniProt Q9NSI2, sequence (Q9NSI2 whole entry, looked up): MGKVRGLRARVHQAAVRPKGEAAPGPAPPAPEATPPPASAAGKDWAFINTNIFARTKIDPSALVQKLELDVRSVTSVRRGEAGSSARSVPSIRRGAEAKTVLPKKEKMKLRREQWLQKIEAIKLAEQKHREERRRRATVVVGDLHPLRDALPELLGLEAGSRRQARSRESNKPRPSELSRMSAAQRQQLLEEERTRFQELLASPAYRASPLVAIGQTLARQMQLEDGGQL
# UniProt Q2TBE0, sequence (Q2TBE0 whole entry, looked up): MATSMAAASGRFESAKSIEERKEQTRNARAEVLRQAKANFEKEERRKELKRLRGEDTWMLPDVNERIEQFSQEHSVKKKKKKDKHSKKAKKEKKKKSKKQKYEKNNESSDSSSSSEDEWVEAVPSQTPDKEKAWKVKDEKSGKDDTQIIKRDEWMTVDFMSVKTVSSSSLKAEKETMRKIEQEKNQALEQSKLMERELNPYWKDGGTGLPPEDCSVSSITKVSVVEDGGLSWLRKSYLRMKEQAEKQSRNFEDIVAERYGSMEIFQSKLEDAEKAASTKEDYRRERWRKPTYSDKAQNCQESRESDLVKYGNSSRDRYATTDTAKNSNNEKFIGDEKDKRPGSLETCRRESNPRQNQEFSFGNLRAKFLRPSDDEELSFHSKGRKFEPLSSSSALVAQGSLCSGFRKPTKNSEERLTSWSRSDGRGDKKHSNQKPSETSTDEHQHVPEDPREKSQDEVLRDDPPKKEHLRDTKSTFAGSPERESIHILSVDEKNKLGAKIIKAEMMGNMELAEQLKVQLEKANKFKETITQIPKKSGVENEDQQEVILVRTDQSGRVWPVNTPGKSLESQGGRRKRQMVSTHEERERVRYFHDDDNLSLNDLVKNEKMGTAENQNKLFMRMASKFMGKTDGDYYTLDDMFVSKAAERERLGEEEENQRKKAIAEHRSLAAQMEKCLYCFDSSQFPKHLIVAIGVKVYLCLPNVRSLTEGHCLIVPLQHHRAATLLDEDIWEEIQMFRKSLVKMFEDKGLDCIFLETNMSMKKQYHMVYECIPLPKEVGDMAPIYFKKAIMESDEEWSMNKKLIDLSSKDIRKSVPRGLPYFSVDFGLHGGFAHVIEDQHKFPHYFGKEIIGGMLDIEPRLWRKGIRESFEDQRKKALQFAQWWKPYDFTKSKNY
# UniProt P50570, sequence (P50570 whole entry, looked up): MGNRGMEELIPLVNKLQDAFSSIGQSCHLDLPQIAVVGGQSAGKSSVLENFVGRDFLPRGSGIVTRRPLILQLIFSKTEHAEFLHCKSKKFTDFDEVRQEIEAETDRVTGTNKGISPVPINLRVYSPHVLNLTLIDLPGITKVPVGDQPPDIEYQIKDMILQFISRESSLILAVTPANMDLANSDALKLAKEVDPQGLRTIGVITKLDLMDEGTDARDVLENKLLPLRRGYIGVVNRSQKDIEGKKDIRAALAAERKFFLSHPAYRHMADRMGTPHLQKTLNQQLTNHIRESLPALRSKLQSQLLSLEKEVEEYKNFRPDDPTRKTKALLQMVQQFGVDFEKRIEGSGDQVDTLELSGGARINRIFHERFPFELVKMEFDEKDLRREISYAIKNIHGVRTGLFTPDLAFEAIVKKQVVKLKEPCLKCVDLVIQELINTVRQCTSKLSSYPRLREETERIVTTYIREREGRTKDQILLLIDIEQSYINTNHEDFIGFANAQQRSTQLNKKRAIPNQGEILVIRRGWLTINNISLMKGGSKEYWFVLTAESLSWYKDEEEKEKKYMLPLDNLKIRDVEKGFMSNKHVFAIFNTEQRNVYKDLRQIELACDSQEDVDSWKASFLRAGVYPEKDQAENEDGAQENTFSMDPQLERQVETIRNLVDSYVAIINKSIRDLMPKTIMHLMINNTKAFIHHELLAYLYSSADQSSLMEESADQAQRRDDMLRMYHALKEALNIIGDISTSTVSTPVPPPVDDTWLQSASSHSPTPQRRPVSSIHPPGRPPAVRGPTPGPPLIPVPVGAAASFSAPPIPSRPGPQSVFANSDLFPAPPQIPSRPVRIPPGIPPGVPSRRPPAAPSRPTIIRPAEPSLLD
Target,log2 fold change [1],log2 fold change (filanesib),log2 fold change (zotarolimus),log2 fold change (alisertib),log2 fold change [2],log2 fold change (gefitinib),log2 fold change [3],log2 fold change (lapatinib),log2 fold change [4],log2 fold change (crizotinib),log2 fold change [5],log2 fold change [6],log2 fold change (duvelisib),log2 fold change (tozasertib),log2 fold change [7],log2 fold change (doramapimod),log2 fold change (ispinesib),log2 fold change (idasanutlin),log2 fold change (pictilisib),log2 fold change (gandotinib)
DNAJC24 (UniProt Q6P3W2),-0.06,0.199,0.004,0.045,-0.111,0.018,-0.112,0.034,-0.054,0.055,-0.031,-0.004,-0.028,0.05,-0.024,0.038,0.01,,,
DYNC1I2 isoform 2 (UniProt Q13409),0.093,0.203,-0.085,0.066,0.06,,0.051,-0.002,0.185,-0.05,-0.02,-0.647 (active),,0.044,,-0.079,0.06,0.201,,
DHRS13 (UniProt Q6UX07),-0.096,0.298,0.271,-0.011,,0.081,-0.002,,0.107,0.127,,0.058,-0.013,0.104,0.139,0.123,-0.034,0.057,0.026,0.064
EXOSC10 (UniProt Q01780),0.593,0.136,0.115,-0.002,0.387,,0.1,-0.221,0.126,0.043,0.063,-0.015,0.09,-0.118,-0.138,0.097,-0.441,0.01,0.227,0.527
CTSL (UniProt P07711),-0.143,0.316 (active),-0.041,-0.099,0.044,0.025,0.086,0.087,0.025,-0.489 (active),-0.02,0.021,-0.07,-0.081,-0.013,0.018,-0.199,0.125,0.057,0.006
DNM2 isoform 4 (UniProt P50570),0.455,0.021,0.273,0.316,,-0.013,-0.272,,-0.302,-0.087,-0.039,-0.087,0.159,,0.5,-0.203,0.092,,-0.123,0.126
CWF19L2 (UniProt Q2TBE0),0.003,0.225,-0.025,,0.062,,,-0.08,-0.024,-0.034,,0.027,-0.1,-0.016,-0.001,-0.021,-0.115,0.124,-0.309,0.777 (active)
ERLIN2 (UniProt O94905),-0.006,0.039,0.034,-0.085,-0.143,-0.058,-0.076,-0.019,-0.017,-0.034,-0.167,0.068,-0.032,0.009,0.155,0.057,-0.251 (active),0.09,-0.09,-0.044
FAM207A (UniProt Q9NSI2),-0.034,0.238,,0.238,0.108,-0.124,-0.146,0.041,0.009,0.075,0.08,,0.128,0.053,-0.098,0.101,-0.077,0.009,-0.097,-0.039
EIF2AK1 (UniProt Q9BQI3),-0.047,0.014,-0.057,0.032,0.01,,-0.089,0.025,0.023,0.015,0.015,0.045,-0.007,-0.028,0.053,0.068,-0.024,-0.035,-0.147,0.137
DNAJC1 (UniProt Q96KC8),-0.023,-0.138,-0.039,0.001,-0.17,0.008,0.022,-0.078,-0.021,-0.148,0.009,0.023,0.027,-0.035,0.009,0.002,-0.356 (active),-0.064,0.017,-0.094
EIF4G3 isoform 3 (UniProt O43432),-0.15,0.063,0.002,-0.003,-0.01,0.032,-0.32,0.142,0.053,-0.106,,0.074,-0.082,-0.013,0.075,0.013,-0.02,0,,
ELF1 (UniProt P32519),0.001,0.028,-0.019,,-0.297,0.01,,-0.12,0.093,-0.06,-0.006,-0.007,0.032,0.008,0.057,-0.039,-0.038,0.089,,
DNAJB12 (UniProt Q9NXW2),0.023,-0.024,-0.06,-0.081,0.023,0.029,0.006,-0.033,0.02,-0.029,0.038,0.035,-0.009,-0.001,0.097,-0.034,-0.227 (active),-0.006,-0.051,-0.073
DNAH10 (UniProt Q8IVF4),0.574 (active),-0.187,-0.046,-0.042,,-0.04,0.007,,0.124,0.135,-0.003,-0.055,0.077,-0.146,-0.082,-0.003,,,0.052,-0.136
ERCC6 (UniProt Q03468),-0.067,-0.268,0.102,0.102,-0.002,0.026,-0.042,0.077,-0.12,0.061,0.011,-0.127,0.044,-0.051,-0.103,0.053,0.152,-0.14,-0.04,0.017
EZH2 isoform 2 (UniProt Q15910),-0.105,-0.113,-0.073,-0.209,-0.129,,-0.144,0.112,-0.012,-0.196,-0.039,0.072,-0.112,-0.12,0.279,0.095,,0.073,,
CTU1 (UniProt Q7Z7A3),0.045,-0.193,0.022,-0.063,-0.061,-0.024,0.025,-0.085,0.005,-0.132,0.081,-0.032,-0.012,-0.026,0.058,-0.049,-0.082,-0.037,-0.005,-0.015
